Test results reported in PMC7862700, “An all-to-all approach to the identification of sequence-specific readers for epigenetic DNA modifications on cytosine”.

How the values were obtained:
Test in all cases: DAPPL (digital affinity profiling via proximity ligation, sequencing); 10 mM Tris-HCl pH 7.5, 50 mM NaCl, 1 mM DTT, 4% glycerol, room temperature, 30 min; GST-TFs on glutathione beads, 16-mer random dsDNA library, 0.1% formaldehyde crosslink after washing; high values mean tight binding
FEV = target: T1, FEV (Homo sapiens, UniProt Q99581 1-238); settings: protein: recombinant; tags: N-terminal GST; dsDNA, one strand shown
T1 sequence: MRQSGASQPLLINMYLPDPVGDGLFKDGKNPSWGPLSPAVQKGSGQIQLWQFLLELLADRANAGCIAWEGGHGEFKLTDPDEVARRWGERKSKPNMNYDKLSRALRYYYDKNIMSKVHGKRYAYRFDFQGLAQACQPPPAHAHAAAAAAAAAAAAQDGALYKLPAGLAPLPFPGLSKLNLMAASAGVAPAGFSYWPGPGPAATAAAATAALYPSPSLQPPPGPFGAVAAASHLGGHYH
Method in brief: (§1)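 The binding signal reported is, for every hexamer, its read frequency for a factor over its read frequency for the tag-only sample. Reads came from pools of yeast-expressed, GST-fused human transcription factors on glutathione beads, barcoded with DNA and mixed with that sample, which were incubated with 200 nmole of a random double-stranded 16-mer DNA library in Tris/NaCl/DTT/glycerol buffer at room temperature for 30 min. After washing, the pools were crosslinked with 0.1% formaldehyde, proximity-ligated with BsaI/T4 ligase for 1 h at 37 °C, PCR-amplified and sequenced on an Illumina NextSeq500.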

ETV5 = ETV5 (Homo sapiens, UniProt P41161 1-510); settings: protein: recombinant; tags: N-terminal GST; dsDNA, one strand shown
ETV5, sequence (P41161 whole entry): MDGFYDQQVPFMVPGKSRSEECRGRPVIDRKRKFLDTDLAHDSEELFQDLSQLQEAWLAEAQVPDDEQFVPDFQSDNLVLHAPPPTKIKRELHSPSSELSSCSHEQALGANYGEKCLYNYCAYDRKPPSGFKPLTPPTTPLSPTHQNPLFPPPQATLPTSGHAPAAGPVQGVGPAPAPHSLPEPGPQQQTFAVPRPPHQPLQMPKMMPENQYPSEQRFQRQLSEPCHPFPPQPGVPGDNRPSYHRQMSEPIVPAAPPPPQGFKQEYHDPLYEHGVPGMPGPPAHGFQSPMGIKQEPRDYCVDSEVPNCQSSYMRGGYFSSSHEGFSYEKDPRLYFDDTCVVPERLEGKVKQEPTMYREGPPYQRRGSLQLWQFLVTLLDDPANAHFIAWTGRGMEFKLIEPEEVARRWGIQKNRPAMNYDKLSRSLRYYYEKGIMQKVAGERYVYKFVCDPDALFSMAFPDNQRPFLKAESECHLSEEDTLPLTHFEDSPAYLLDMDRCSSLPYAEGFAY
Method in brief: as §1

HSF1 = HSF1 (Homo sapiens, UniProt Q00613 1-529); settings: protein: recombinant; tags: N-terminal GST; chain copies: 3; dsDNA, one strand shown
HSF1, sequence (Q00613 whole entry): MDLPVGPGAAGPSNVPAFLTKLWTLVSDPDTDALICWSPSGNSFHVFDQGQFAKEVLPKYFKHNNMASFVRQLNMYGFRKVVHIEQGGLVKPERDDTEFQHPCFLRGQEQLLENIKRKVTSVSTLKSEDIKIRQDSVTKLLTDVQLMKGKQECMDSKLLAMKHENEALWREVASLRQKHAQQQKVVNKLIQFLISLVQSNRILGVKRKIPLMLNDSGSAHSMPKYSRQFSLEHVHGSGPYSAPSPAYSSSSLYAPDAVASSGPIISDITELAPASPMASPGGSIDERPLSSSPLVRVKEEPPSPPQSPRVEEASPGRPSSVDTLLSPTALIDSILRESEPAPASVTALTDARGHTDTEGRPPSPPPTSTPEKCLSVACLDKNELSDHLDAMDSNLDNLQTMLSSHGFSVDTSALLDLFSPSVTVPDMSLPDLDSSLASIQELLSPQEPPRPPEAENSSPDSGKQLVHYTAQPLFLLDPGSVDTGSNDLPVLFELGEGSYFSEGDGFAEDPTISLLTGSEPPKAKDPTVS
Method in brief: as §1

SPIC = target: T2, SPIC (Homo sapiens, UniProt Q8N5J4 1-248); settings: protein: recombinant; tags: N-terminal GST; dsDNA, one strand shown
T2 sequence: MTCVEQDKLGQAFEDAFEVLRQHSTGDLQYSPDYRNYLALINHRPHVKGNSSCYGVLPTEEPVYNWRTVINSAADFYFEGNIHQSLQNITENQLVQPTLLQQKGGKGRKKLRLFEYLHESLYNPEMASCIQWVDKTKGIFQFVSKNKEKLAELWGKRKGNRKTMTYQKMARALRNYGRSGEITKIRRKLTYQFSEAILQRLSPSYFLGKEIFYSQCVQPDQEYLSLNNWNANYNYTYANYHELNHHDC
Method in brief: as §1

ELF4 = ELF4 (Homo sapiens, UniProt Q99607 1-663); settings: protein: recombinant; tags: N-terminal GST; dsDNA, one strand shown
ELF4, sequence (Q99607 whole entry): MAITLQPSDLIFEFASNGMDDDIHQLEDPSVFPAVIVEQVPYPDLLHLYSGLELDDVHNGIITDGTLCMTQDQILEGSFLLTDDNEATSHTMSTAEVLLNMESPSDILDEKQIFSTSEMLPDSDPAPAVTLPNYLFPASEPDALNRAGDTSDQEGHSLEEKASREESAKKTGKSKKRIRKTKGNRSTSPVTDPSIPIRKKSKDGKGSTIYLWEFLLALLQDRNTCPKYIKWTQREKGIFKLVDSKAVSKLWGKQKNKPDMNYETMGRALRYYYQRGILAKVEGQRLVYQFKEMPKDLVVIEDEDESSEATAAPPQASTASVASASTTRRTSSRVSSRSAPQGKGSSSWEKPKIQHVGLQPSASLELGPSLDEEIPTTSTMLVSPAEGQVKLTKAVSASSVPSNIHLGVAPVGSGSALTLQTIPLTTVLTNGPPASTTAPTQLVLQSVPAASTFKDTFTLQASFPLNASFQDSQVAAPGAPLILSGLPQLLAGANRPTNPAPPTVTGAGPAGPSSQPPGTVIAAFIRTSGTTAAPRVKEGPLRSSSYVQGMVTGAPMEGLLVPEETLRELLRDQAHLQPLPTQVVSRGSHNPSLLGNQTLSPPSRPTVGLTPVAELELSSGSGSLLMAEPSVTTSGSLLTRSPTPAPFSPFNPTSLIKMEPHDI
Method in brief: as §1

ELK4 = target: T3, ELK4 (Homo sapiens, UniProt P28324-2 1-405); settings: protein: recombinant; tags: N-terminal GST; dsDNA, one strand shown
T3 sequence: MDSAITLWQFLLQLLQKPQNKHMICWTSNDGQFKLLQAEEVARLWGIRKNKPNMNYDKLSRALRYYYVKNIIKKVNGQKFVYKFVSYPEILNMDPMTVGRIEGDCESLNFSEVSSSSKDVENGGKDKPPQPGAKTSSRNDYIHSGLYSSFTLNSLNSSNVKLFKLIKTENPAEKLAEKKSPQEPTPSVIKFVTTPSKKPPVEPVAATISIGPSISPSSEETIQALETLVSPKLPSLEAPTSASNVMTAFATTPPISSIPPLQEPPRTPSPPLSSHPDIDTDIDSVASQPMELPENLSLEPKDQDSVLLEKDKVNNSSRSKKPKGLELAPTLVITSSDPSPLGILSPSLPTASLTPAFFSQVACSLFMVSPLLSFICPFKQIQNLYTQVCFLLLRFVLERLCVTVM
Method in brief: as §1

ETV2 = target: T4, ETV2 (Homo sapiens, UniProt O00321 1-342); settings: protein: recombinant; tags: N-terminal GST; dsDNA, one strand shown
T4 sequence: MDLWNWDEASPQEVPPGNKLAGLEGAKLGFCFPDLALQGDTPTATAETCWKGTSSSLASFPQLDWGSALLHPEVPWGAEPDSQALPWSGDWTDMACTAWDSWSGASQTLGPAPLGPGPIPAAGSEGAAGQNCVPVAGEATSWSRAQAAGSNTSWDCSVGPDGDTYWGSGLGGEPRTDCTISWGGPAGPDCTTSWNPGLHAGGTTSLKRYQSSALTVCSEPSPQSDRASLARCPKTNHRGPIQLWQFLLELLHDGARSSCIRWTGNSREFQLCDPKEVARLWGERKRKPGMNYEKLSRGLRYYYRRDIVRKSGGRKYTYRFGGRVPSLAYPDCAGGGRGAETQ
Method in brief: as §1

ELF3 = target: T5, ELF3 (Homo sapiens, UniProt P78545 1-371); settings: protein: recombinant; tags: N-terminal GST; dsDNA, one strand shown
T5 sequence: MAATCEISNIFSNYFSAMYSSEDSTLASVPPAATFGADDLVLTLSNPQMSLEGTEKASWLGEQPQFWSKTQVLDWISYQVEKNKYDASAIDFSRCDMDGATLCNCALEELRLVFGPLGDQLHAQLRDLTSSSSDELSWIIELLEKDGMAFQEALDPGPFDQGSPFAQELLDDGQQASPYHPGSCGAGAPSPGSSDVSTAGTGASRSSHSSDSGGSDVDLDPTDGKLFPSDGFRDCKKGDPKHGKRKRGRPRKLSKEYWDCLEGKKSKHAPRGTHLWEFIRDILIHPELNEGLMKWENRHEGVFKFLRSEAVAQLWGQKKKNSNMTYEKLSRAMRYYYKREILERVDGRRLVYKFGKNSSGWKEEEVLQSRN
Method in brief: as §1

CRX = CRX (Homo sapiens, UniProt O43186 1-299); settings: protein: recombinant; tags: N-terminal GST; dsDNA, one strand shown
CRX, sequence (O43186 whole entry): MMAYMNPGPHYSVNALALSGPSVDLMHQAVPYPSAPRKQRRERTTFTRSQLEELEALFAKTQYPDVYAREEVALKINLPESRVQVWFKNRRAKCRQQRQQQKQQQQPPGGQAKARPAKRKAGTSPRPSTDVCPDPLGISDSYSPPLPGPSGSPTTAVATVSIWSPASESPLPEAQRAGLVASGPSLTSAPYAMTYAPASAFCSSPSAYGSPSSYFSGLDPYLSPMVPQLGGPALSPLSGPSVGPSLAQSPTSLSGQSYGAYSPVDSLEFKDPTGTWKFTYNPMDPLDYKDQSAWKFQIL
Method in brief: as §1

ETV1 = ETV1 (Homo sapiens, UniProt P50549 1-477); settings: protein: recombinant; tags: N-terminal GST; dsDNA, one strand shown
ETV1, sequence (P50549 whole entry): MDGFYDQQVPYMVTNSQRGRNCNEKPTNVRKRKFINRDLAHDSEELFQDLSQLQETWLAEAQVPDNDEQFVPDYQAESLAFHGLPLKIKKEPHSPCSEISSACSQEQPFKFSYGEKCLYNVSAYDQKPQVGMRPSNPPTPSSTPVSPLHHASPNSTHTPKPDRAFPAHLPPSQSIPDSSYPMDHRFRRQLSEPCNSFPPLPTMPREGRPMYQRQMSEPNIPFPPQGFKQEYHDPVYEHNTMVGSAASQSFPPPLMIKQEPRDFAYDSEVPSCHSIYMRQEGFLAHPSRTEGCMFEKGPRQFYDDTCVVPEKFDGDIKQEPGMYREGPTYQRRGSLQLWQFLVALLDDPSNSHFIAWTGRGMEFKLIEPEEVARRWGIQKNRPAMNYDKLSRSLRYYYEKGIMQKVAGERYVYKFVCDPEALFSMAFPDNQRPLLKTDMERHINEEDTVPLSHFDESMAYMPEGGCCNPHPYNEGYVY
Method in brief: as §1

ERF = target: T6, ERF (Homo sapiens, UniProt P50548 1-548); settings: protein: recombinant; tags: N-terminal GST; dsDNA, one strand shown
T6 sequence: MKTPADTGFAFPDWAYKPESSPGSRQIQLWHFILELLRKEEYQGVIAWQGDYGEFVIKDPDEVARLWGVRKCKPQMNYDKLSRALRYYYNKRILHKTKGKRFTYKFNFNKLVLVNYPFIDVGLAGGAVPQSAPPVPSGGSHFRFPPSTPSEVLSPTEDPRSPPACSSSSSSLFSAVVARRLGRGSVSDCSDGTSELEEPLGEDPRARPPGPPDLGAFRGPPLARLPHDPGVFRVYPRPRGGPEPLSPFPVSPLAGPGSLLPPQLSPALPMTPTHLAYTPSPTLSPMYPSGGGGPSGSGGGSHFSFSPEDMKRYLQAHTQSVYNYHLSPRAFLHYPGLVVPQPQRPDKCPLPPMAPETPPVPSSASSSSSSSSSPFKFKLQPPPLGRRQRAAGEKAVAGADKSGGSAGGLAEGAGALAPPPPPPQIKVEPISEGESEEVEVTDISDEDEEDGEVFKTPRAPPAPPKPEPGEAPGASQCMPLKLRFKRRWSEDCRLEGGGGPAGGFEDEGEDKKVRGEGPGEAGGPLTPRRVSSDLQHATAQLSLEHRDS
Method in brief: as §1

ETV3L = target: T7, ETV3L (Homo sapiens, UniProt Q6ZN32 1-361); settings: protein: recombinant; tags: N-terminal GST; dsDNA, one strand shown
T7 sequence: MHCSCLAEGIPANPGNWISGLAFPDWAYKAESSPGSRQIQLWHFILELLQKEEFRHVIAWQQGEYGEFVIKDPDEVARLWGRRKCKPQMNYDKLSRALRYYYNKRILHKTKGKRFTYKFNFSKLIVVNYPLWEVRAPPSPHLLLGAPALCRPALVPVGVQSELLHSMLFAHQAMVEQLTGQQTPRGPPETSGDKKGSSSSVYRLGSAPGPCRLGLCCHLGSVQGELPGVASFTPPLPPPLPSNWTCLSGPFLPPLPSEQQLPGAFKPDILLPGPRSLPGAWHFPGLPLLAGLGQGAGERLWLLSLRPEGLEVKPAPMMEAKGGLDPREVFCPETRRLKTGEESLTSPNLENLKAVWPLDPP
Method in brief: as §1

ETS2 = target: T8, ETS2 (Homo sapiens, UniProt P15036 1-469); settings: protein: recombinant; tags: N-terminal GST; dsDNA, one strand shown
T8 sequence: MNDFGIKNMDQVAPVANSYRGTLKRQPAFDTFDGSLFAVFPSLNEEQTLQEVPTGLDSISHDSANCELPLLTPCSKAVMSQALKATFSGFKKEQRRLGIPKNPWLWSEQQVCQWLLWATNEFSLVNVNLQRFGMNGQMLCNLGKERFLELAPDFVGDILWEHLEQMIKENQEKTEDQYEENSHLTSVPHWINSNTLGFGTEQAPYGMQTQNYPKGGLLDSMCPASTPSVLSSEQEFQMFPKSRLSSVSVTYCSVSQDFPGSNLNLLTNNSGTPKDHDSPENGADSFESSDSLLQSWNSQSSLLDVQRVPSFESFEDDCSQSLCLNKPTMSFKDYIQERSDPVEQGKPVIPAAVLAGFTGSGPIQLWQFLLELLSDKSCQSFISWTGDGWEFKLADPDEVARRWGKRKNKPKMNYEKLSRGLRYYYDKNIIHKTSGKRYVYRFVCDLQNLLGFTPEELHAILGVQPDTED
Method in brief: as §1

SPDEF = target: T9, SPDEF (Homo sapiens, UniProt O95238 1-335); settings: protein: recombinant; tags: N-terminal GST; dsDNA, one strand shown
T9 sequence: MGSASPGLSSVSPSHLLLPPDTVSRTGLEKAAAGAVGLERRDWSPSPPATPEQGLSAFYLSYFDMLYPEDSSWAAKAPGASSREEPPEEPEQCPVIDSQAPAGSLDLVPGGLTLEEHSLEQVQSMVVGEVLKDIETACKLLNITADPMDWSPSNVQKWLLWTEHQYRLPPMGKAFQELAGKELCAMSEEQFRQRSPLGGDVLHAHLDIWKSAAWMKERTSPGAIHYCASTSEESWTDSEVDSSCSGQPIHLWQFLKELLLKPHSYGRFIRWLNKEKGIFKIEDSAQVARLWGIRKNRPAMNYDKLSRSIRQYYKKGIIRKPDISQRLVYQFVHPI
Method in brief: as §1

ETV7 = target: T10, ETV7 (Homo sapiens, UniProt Q9Y603 1-341); settings: protein: recombinant; tags: N-terminal GST; dsDNA, one strand shown
T10 sequence: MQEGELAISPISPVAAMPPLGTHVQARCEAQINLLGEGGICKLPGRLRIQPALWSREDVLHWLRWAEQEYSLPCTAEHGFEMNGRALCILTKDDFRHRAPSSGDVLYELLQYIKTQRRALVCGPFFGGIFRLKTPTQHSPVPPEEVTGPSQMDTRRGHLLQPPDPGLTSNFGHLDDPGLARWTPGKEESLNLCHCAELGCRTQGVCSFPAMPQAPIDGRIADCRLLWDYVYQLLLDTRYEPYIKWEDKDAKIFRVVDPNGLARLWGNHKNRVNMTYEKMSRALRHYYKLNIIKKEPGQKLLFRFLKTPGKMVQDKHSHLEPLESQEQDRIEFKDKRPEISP
Method in brief: as §1

ELF5 = target: T11, ELF5 (Homo sapiens, UniProt Q9UKW6-2 1-255); settings: protein: recombinant; tags: N-terminal GST; dsDNA, one strand shown
T11 sequence: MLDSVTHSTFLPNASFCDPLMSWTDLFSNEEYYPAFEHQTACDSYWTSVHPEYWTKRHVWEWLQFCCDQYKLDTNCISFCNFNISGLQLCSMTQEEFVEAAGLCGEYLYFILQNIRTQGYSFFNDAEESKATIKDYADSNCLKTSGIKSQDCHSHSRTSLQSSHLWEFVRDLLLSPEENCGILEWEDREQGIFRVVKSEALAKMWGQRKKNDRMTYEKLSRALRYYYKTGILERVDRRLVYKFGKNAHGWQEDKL
Method in brief: as §1

ETV3 = target: T12, ETV3 (Homo sapiens, UniProt P41162-2 1-143); settings: protein: recombinant; tags: N-terminal GST; dsDNA, one strand shown
T12 sequence: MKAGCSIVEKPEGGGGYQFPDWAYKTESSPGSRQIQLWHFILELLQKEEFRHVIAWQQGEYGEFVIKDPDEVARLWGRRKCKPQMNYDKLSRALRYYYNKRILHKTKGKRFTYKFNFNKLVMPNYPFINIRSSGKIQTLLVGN
Method in brief: as §1

ETV6 = ETV6 (Homo sapiens, UniProt P41212 1-452); settings: protein: recombinant; tags: N-terminal GST; dsDNA, one strand shown
ETV6, sequence (P41212 whole entry): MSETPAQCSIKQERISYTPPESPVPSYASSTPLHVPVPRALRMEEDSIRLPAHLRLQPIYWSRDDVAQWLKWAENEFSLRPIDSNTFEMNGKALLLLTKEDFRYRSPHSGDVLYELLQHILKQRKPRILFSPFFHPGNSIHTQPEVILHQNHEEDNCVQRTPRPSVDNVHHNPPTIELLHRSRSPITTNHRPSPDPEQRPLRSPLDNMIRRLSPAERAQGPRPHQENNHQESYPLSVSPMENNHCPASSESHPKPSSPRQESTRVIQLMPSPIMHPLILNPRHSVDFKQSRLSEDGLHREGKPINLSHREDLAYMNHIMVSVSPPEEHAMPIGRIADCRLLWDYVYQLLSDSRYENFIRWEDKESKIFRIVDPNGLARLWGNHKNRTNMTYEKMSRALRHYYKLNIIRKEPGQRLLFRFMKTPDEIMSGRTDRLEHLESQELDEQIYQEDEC
Method in brief: as §1

TTCCTG was tested, and the binding signal (FEV) was 2.13 fold enrichment (6-mer frequency, TF over GST control), the binding signal (ETV5) was 2.57 fold enrichment (6-mer frequency, TF over GST control) and the binding signal (HSF1) was 1.63 fold enrichment (6-mer frequency, TF over GST control). For the same sequence, the binding signal (SPIC) was 2.31 fold enrichment (6-mer frequency, TF over GST control), the binding signal (ELF4) was 2.05 fold enrichment (6-mer frequency, TF over GST control) and the binding signal (ELK4) was 1.78 fold enrichment (6-mer frequency, TF over GST control). The binding signal (ETV2) was 2.46 fold enrichment (6-mer frequency, TF over GST control), the binding signal (ELF3) was 2.23 fold enrichment (6-mer frequency, TF over GST control) and the binding signal (CRX) was 1.12 fold enrichment (6-mer frequency, TF over GST control). For the same sequence, the binding signal (ETV1) was 2.22 fold enrichment (6-mer frequency, TF over GST control), the binding signal (ERF) was 1.87 fold enrichment (6-mer frequency, TF over GST control) and the binding signal (ETV3L) was 2.35 fold enrichment (6-mer frequency, TF over GST control). The binding signal (ETS2) was 2.4 fold enrichment (6-mer frequency, TF over GST control), the binding signal (SPDEF) was 2.25 fold enrichment (6-mer frequency, TF over GST control) and the binding signal (ETV7) was 2.03 fold enrichment (6-mer frequency, TF over GST control). The binding signal (ELF5) was 3.79 fold enrichment (6-mer frequency, TF over GST control), the binding signal (ETV3) was 2.66 fold enrichment (6-mer frequency, TF over GST control) and the binding signal (ETV6) was 2.57 fold enrichment (6-mer frequency, TF over GST control).
